Experiment [1] concerns the target Lysosomal acid glucosylceramidase (Homo sapiens) (UniProt P04062). The experiment in a line: Glucocerebrosidase-p2 (AID 348; in the data active = potency below about 10 µM; note: potency is the fitted concentration of half-maximal effect). The following applies: purified GBA, blue fluorogenic substrate, 40 min. An outline of the steps:
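Compounds titrated from 0.6 nM upwards against 0.2 nM enzyme in pH 5.9 citric acid/KH2PO4, taurocholate, tween-20; blue fluorogenic substrate 80 uM, 40 min room temperature, stopped and read Ex 365/Em 440 for AC50.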

The nature of experiment [2]: AP1 Signaling Pathway (AID 357; active = well fitted curve in either direction with a large enough effect, not every such curve was filed as active;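 note: ME-180 reporter cells stimulated with EGF at its EC50 level; % is set by controls: 0 for no effect and ±100 for the full control effect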). To be noted: ME-180 AP-1-bla reporter, EGF-induced, beta-lactamase ratio, 5 h; at 7.69 µM (top of the series) unless noted. An outline of the steps:
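Cells are seeded overnight, exposed to compound titrations and an EC50 level of EGF for 5 hours at 37 °C, then loaded with CCF4 dye for 2.5 hours. Beta-lactamase activity under the AP-1 element is read as a blue/green ratio.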

Experiment [3] concerns the target Cytochrome P450 1A2 (Homo sapiens) (UniProt P05177). Nature of the experiment: p450-cyp1a2 (AID 410; calls by dose curve; note: potency is the fitted concentration of half-maximal effect). To be noted: recombinant CYP1A2, luciferin-ME demethylation, luminescence; series mostly up to 57 µM. An outline of the steps: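 Inhibition was calculated relative to 57 uM furafylline (full inhibition). The reaction used human CYP1A2 at 20nM with Luciferin-ME at its Km, 100uM, driven by an NADPH-regenerating system for 60 min at room temperature.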

The nature of experiment [4]: NFAT Signaling Pathway (AID 444; active = well fitted curve in either direction with a large enough effect, not every such curve was filed as active;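 note: carbachol stimulus at about its EC50 of 1 µM final; % is set by controls: 0 for no effect and ±100 for the full control effect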). To be noted: Jurkat NFAT-bla M1, carbachol, beta-lactamase ratio, 5 h; at 7.69 µM (top of the series) unless noted. An outline of the steps:
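Read-out: CCF4 FRET ratio (460 nm/530 nm) after 1 h RT dye loading, used for %activity and AC50 from titration series. Cells: Jurkat NFAT-β-lactamase/M1 line, treated with compound plus 1 uM carbachol for 5 h, 37 °C.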

Experiment [5] can be described thus: Stat Signaling Pathway (AID 446; active = well fitted curve in either direction with a large enough effect, not every such curve was filed as active;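 note: ME-180 cervical cancer cells given 40 pM IL-6 alongside compound; SIE-controlled beta-lactamase reporter measured as 460/530 nm FRET emission ratio; % is set by controls: 0 for no effect and ±100 for the full control effect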). To be noted: ME-180 (cervical carcinoma) SIE beta-lactamase reporter, IL-6 stimulated, 5 h; at 7.69 µM (top of the series) unless noted. An outline of the steps:
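IL-6/STAT signaling read in ME-180 cells via an SIE beta-lactamase reporter. Stimulus was 40 pM IL-6 (its AC50) for 5 hrs, so both activation and inhibition register.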

For experiment [6], the target named is Glucocorticoid receptor (Homo sapiens) (UniProt P04150). The experiment in a line: GR-GFP Redistribution (AID 450;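 active = compounds whose dose series gives a full or clear partial fitted curve of increased nuclear translocation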; note: potency is the fitted concentration of half-maximal effect). To be noted: U2OS GR-GFP nuclear translocation, laser cytometry, 2 h.
Glucocorticoid receptor (Homo sapiens), sequence (P04150 whole entry, looked up): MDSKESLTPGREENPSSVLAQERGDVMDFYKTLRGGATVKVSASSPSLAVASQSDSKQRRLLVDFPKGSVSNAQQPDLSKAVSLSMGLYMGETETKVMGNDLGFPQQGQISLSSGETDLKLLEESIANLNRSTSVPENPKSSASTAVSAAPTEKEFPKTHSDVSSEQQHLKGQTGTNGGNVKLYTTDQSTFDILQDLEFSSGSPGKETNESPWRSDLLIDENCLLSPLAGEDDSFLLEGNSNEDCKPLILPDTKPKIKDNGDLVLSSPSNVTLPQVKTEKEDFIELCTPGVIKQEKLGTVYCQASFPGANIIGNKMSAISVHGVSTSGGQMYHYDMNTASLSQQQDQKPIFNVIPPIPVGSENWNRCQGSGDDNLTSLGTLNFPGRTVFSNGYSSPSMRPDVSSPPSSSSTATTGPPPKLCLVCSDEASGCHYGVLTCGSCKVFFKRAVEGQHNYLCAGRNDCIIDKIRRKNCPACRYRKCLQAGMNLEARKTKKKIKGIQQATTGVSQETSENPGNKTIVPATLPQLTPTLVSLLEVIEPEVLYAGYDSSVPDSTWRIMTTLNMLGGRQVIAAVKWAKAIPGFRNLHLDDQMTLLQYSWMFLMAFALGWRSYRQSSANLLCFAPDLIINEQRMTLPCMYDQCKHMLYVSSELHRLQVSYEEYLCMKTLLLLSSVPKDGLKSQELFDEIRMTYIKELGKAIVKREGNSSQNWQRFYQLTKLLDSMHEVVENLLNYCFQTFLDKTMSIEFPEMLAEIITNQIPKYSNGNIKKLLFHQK
For experiment [7] the target is unchanged. Nature of the experiment: GR-EFC Redistribution (AID 451; calls by dose curve; note: potency is the fitted concentration of half-maximal effect). The following applies: CHO-K1 GR-EFC translocation, beta-gal luminescence, 2 h. In a few lines:
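Translocation of GR-ED fusion to nuclear EA restores b-gal, read by luminescence after 1 h room-temperature detection. Engineered CHO-K1 biosensor cells, 1,000/well, exposed 2 h at 37 C to titrations up to 46 uM final.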

The target in experiment [8] is Mitogen-activated protein kinase 10 (Mus musculus) (UniProt Q61831). Nature of the experiment: JNK3 AlphaScreen Assay (AID 530; active = well fitted curve in either direction with a large enough effect, not every such curve was filed as active;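 note: kinase came from lysate of stimulated human HepG2 cells; signal reports phosphorylation of biotinylated GST-cJun 1-79 at Ser73 with 10 µM ATP; % is set by controls: 0 for no effect and ±100 for the full control effect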). To be noted: JNK3 lysate, c-Jun phosphorylation; series mostly up to 57.1 µM. An outline of the steps: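 Room-temperature AlphaScreen kinase assay; pre-activated HepG2 lysate as JNK3 source, biotin-GST-cJun(1-79) substrate, 10 uM ATP, compound 15 min preincubation.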
(In general: In Alpha technology, singlet oxygen from a donor bead excites a nearby acceptor bead.)

For experiment [9], the target named is 3',5'-cyclic-AMP phosphodiesterase 4B (Homo sapiens) (UniProt Q07343). Nature of the experiment: qHTS Assay for Inhibitors of PDE-IV (AID 607; active = well fitted activation curve with a large enough effect in the main read-out, with a control signal flat, not every such curve was filed as active; note: % of control where 0% means no effect). To be noted: HEK293 ACTOne CNG channel cells, membrane potential fluorescence; series mostly up to 22.9 µM. In a few lines: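 Live HEK293 cells with a modified cyclic nucleotide-gated (CNG) channel report intracellular cAMP via membrane-potential dye fluorescence (ex 535/em 590 nm). Endogenous PDE-IV was targeted. Compounds were tested at up to 22.9 uM final; RO 20-1724 100 uM served as control.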
3',5'-cyclic-AMP phosphodiesterase 4B (Homo sapiens), sequence (Q07343 whole entry, looked up): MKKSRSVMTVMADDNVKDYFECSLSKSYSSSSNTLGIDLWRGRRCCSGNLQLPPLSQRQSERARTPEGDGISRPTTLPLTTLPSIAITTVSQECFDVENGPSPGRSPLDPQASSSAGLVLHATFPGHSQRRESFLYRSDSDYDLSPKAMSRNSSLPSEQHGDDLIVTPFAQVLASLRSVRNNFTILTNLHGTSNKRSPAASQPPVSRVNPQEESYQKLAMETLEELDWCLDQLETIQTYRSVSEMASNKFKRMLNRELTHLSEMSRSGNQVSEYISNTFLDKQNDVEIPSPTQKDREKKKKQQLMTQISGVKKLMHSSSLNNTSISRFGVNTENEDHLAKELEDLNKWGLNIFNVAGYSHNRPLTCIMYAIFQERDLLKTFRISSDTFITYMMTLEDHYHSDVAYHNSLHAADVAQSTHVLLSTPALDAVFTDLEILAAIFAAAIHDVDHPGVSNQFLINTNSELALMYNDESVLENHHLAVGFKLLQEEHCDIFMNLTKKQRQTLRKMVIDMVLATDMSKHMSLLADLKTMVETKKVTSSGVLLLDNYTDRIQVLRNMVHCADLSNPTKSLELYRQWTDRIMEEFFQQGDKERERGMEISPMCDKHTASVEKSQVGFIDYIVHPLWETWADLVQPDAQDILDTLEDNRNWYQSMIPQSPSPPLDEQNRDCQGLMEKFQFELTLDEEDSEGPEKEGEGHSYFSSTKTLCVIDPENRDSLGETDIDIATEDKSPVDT

Experiment [10] deals with Cytochrome P450 3A4 (Homo sapiens) (UniProt P08684). Nature of the experiment: qHTS Assay for Inhibitors and Substrates of Cytochrome P450 3A4 (AID 884). Note: potency is the fitted concentration of half-maximal effect; nearly all actives have a fitted effect of over 50% in size. To be noted: recombinant CYP3A4, Luciferin-PPXE luminescence; series mostly up to 57.1 µM. An outline of the steps: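 20 nM human CYP3A4 with 25 uM Luciferin-PPXE (at KM) in 200 mM KPO4, preincubated 10 min with compound; NADPH regeneration started a 60 min RT reaction. Luciferin detected by luminescence, normalized to 57 uM ketoconazole as full inhibition.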
Cytochrome P450 3A4 (Homo sapiens), sequence (P08684 whole entry, looked up): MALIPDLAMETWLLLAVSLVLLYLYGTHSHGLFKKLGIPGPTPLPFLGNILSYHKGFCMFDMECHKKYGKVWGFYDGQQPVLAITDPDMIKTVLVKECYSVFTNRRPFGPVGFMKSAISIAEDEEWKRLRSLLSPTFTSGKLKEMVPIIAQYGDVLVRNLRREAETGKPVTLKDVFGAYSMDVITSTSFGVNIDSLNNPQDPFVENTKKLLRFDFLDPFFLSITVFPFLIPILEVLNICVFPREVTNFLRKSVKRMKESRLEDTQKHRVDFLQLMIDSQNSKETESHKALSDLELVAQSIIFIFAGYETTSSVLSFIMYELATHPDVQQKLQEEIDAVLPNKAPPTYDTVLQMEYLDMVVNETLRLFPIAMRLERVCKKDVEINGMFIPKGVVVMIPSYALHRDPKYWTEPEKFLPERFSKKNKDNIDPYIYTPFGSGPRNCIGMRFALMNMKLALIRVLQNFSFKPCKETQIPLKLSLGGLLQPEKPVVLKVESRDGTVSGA
On the technique in general: Quantitative high-throughput screening tests each substance at several concentrations.

The target is the same in experiment [11]. The experiment in a line: qHTS Assay for Activators of Cytochrome P450 3A4 (AID 885). Note: nearly all actives have a fitted effect of over 65% in size. The following applies: recombinant CYP3A4, Luciferin-PPXE luminescence, 60 min; series mostly up to 57.1 µM. An outline of the steps:
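Quantitative HTS format: compounds preincubated with 20nM human CYP3A4 and Luciferin-PPXE substrate at KM, reaction started by NADPH regeneration, stopped after 60 min, luciferase luminescence read 20 min later.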

For experiment [12], the target named is Cytochrome P450 2D6 (Homo sapiens) (UniProt P10635). Nature of the experiment: qHTS Assay for Inhibitors and Substrates of Cytochrome P450 2D6 (AID 891). Note: potency is the fitted concentration of half-maximal effect; nearly all actives have a fitted effect of over 60% in size. To be noted: recombinant CYP2D6, luciferin-ME EGE luminescence; series mostly up to 57.1 µM. In a few lines:
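Human CYP2D6 (5 nM) with 30 uM Luciferin-ME EGE (at Km) in 100 mM KPO4, compound preincubated 10 min, then NADPH regeneration system for 60 min at room temperature. Luciferin read by luminescence; normalized to 1.43 uM quinidine.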

The target of experiment [13] is Cytochrome P450 2C19 (Homo sapiens) (UniProt P33261). The experiment in a line: qHTS Assay for Inhibitors and Substrates of Cytochrome P450 2C19 (AID 899). Note: % is set by controls: 0 for no effect and ±100 for the full control effect; nearly all actives have a fitted effect of over 60% in size. To be noted: recombinant CYP2C19, luciferin-H EGE luminescence; series mostly up to 57.1 µM. In a few lines: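 5nM enzyme + 10uM Luciferin-H EGE (=KM), 50mM KPO4; cpd pin-transferred, 10 min 37C; NADPH regen, 60 min 37C; stopped w/ luciferin detection reagent, 20 min; luminescence. Normalized to 57uM ketoconazole (AC100).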
Cytochrome P450 2C19 (Homo sapiens), sequence (P33261 whole entry, looked up): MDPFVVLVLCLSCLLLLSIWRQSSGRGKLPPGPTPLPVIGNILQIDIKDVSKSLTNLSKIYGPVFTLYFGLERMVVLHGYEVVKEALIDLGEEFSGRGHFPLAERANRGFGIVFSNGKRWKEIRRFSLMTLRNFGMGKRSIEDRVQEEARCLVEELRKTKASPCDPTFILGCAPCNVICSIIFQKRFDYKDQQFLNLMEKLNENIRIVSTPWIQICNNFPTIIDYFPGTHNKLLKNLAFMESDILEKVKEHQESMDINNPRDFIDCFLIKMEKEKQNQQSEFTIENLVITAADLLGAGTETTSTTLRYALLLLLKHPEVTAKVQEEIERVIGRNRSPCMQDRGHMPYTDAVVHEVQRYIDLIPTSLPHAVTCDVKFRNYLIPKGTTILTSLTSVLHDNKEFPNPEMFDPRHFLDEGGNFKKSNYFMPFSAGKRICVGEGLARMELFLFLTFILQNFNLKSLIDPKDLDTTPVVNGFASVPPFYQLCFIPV

Experiment [14] can be described thus: Confirmation and Secondary Assay for Modulators of Hemoglobin Beta Chain Splicing at IVS2 654 locus (AID 910).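 Note: HeLa cells stably carrying EGFP split by mutant beta-globin IVS2-654 intron; % of control where 0% means no effect.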 The following applies: HeLa EGFP-654 splicing reporter, GFP fluorescence, 48 h; series mostly up to 38.3 µM. In a few lines: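 Readout: per-well total peak green fluorescence (488 nm ex, 500–520 nm em) from objects 5–250 µm, reflecting correct splicing of an EGFP-654 reporter. Compounds were applied for 2 days at 37 °C to overnight-plated HeLa EGFP-654 cells; controls were DMSO and 500 nM IVS2-654 PNA.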

A short description of experiment [15]: Confirmation and Secondary Assay for Modulators of Hemoglobin Beta Chain Splicing at IVS2 705 locus (AID 930). Note: % of control where 0% means no effect. The following applies: HeLa EGFP-705 splicing reporter, GFP fluorescence, 48 h; series mostly up to 38.3 µM. In a few lines: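 HeLa cells stably carrying EGFP interrupted by mutant beta-globin intron 2 (IVS2-705) treated 2 days at 37C with compound; 500 nM antisense PNA as control. Correct splicing read as total peak GFP intensity per well by laser-scanning cytometry.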

The nature of experiment [16]: Counterscreen qHTS for small molecule stabilizers of the endoplasmic reticulum resident proteome: GLuc-NoTag assay (AID 1508627).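 Note: SH-SY5Y cells given compound then 100 nM thapsigargin to empty ER calcium; 0% = thapsigargin alone and -100% = DMSO vehicle control.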 The following applies: Gaussia luciferase NoTag secretion counterscreen, luminescence, thapsigargin 100 nM for final 4 h; series mostly up to 76.4 µM. In a few lines:
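Luminescence of Gaussia luciferase secreted into the medium (coelenterazine, 0.07x final, unlysed cells) was the read-out. Human SH-SY5Y neuroblastoma cells constitutively secreting untagged GLuc received compound for 19 h, then 100 nM thapsigargin for 4 h.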

Experiment [17] in a line: Confirmatory qHTS for small molecule stabilizers of the endoplasmic reticulum resident proteome: Secreted ER Calcium Modulated Protein (SERCaMP) assay (AID 1508628). Note: nearly all actives have a fitted effect of over 40% in size. Note: potency is the fitted concentration of half-maximal effect. The following applies: SERCaMP secreted luciferase ER calcium/proteostasis reporter; series mostly up to 76.3 µM. An outline of the steps: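 We seeded SH-SY5Y-GLuc-SERCaMP cells, added compounds (three concentrations in the primary run, eleven up to 76.6 uM in confirmation), incubated 16 h, depleted ER calcium with thapsigargin, and read luciferase 4 h later.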

Experiment [18] can be described thus: Cell Viability qHTS for small molecule stabilizers of the endoplasmic reticulum resident proteome (AID 1508629). The following applies: cell viability counter-screen, 100 nM thapsigargin for final 4 h.
Experiment [19] can be described thus: qHTS Assay for Lipid Storage Modulators (AID 1519; calls by dose curve). To be noted: Drosophila S3 cells, BODIPY lipid droplet/cell ratio, laser cytometry, cells loaded with oleic acid. In a few lines: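 Cells seeded at 5,000 per well were treated with compounds over a concentration series and loaded with oleic acid (400 uM, as added). Lipid droplet fluorescence (488 nm excitation, 500-530 nm channel) was read by laser-scanning cytometry and normalized to 20 uM Triacsin C.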

The target in experiment [20] is Ubiquitin carboxyl-terminal hydrolase 1 (Homo sapiens) (UniProt O94782). The experiment in a line: Inhibitors of USP1/UAF1: Pilot qHTS (AID 504865).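 Note: rhodamine fluorescence freed from ubiquitin-rhodamine substrate followed over time; top concentration of the series differs between compounds; % is set by controls: 0 for no effect and ±100 for the full control effect; nearly all actives have a fitted effect of over 35% in size.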 To be noted: purified USP1/UAF1, Ub-rhodamine cleavage fluorescence; series mostly up to 54.9 µM. An outline of the steps: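 Kinetic fluorescence assay: 1nM USP1/UAF1, 15 min compound preincubation, then 150nM Ub-Rho; 480/540 nm.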
Ubiquitin carboxyl-terminal hydrolase 1 (Homo sapiens), sequence (O94782 whole entry, looked up): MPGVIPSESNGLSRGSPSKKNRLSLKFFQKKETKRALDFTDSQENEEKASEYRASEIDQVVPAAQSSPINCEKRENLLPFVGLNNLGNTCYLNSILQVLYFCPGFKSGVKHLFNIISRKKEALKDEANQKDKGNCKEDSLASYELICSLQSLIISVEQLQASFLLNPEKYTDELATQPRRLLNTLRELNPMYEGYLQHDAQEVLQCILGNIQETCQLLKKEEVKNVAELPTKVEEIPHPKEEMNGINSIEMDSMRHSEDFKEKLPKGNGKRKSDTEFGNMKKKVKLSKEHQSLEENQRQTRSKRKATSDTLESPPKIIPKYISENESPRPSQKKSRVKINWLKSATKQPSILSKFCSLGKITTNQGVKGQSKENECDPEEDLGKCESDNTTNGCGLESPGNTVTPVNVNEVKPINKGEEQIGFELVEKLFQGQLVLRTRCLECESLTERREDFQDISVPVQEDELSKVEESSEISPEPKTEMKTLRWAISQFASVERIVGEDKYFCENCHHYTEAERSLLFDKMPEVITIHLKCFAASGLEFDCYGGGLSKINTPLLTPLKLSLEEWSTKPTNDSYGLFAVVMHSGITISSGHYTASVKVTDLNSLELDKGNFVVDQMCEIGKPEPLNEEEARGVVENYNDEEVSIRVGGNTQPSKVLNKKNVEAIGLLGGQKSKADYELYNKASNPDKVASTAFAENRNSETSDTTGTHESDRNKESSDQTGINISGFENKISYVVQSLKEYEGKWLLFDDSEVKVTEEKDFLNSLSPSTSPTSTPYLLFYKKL

The structures appear in SMILES notation. Records with an inconclusive call do not appear. Active and inactive are the calls of the source. Unless noted, calls come from the whole dose curve; as a rule, active = well fitted curve in the direction sought with a large enough effect; inconclusive = small, poorly fitted or top-dose-only effect, or another doubt; inactive = no such curve, though single readings can be large; an effect the other way counts as inactive or inconclusive.

Lysosomal acid glucosylceramidase (Homo sapiens), sequence (P04062 whole entry, looked up): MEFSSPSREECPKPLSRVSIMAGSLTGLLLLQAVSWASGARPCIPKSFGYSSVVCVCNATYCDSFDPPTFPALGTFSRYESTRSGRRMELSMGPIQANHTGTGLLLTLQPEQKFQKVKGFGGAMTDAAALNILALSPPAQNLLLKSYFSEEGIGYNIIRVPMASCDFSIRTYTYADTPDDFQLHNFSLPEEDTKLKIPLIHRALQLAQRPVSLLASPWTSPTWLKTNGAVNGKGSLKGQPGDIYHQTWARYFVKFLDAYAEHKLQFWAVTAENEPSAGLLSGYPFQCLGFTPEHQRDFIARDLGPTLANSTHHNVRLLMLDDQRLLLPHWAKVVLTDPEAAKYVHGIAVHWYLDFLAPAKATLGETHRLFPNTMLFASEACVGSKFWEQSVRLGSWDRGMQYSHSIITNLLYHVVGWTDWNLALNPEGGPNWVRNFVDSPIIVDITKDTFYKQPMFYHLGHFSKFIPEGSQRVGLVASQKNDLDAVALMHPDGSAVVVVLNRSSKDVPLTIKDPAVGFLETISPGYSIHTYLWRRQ
Cytochrome P450 1A2 (Homo sapiens), sequence (P05177 whole entry, looked up): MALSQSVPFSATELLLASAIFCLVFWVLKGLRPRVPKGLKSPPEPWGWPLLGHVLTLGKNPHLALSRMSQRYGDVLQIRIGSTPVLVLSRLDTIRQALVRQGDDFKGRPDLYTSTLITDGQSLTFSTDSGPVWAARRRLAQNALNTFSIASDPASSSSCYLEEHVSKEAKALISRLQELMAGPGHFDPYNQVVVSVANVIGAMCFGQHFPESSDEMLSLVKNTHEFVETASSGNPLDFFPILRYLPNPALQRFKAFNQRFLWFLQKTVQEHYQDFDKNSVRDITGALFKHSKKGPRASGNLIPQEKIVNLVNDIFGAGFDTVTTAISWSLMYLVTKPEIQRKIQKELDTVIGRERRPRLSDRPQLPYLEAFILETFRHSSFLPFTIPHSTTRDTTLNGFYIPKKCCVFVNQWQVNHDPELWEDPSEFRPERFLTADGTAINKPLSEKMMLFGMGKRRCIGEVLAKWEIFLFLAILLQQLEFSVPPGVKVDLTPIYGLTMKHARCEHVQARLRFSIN
Cytochrome P450 2D6 (Homo sapiens), sequence (P10635 whole entry, looked up): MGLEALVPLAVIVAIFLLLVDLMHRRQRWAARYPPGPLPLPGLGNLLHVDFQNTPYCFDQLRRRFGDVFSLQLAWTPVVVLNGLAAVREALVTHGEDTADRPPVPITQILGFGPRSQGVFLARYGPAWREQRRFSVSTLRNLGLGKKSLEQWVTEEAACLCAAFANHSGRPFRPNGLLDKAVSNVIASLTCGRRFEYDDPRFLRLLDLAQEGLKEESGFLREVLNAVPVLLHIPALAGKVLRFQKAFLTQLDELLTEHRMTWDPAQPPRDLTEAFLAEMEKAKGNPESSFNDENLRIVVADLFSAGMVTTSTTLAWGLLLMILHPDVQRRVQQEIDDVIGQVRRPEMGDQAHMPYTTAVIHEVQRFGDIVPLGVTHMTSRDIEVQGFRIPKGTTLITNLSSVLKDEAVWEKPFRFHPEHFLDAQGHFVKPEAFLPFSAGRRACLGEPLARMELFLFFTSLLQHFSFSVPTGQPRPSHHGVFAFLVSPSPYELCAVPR

Regarding `CN1CCN(c2nc(-c3ccc(N(C)C)cc3)nc3ccccc23)CC1`, the Potency in [1] was > 11.4 µM (inactive); in experiment [3], 12.6 µM (active); in experiment [6], > 46 µM (inactive); in experiment [7], > 46 µM (inactive); in experiment [10] it was 15.8 µM (active); in experiment [12] it was 3.16 µM (active). Besides, the activity change, negative = inhibition in [2] is 5.88% (inactive); in experiment [4], -2.47% (inactive). The activity, negative = inhibition in [5] was 3.05% (inactive). For the same molecule, the molecule was classed as inactive in experiment [8], in [14] and in [15]. The Potency result in [9], in experiment [11], in [13], in experiment [16] and in experiment [17] was “inactive” throughout. The max response in experiment [18] was 17.5% (inactive).
Take `COc1ccccc1CNc1ncnc2ccc(-c3ccccc3CN(C)C)cc12`: the Potency was > 11.4 µM (inactive) in experiment [1]; 15.8 µM (active) in [3]; > 46 µM (inactive) in experiment [6]; > 46 µM (inactive) in experiment [7]; 2.51 µM (active) in [12]; 10 µM (active) in experiment [17]. For the same molecule, the activity change, negative = inhibition in [2] was -6.09% (inactive); in [19] (at 57.5 µM (top of the series)) it was 5.99% (inactive). Also, in experiment [5], the activity, negative = inhibition was -9.28% (inactive). Besides, the call in [8], in [14] and in experiment [15] was inactive. The Potency entry in experiment [11], in experiment [20] and in experiment [16] was “inactive” throughout. In addition, the max response in [19] (measured here: cell count channel max response) is -1.21%; in experiment [19] (measured here: lipid channel max response), 3.46%.

Source of the values: PubChem BioAssay (NCATS).
